Laboratory results: PubChem BioAssay AID1159580 (chemical genetic matrix, 2015)
Out of some 5,500 compounds screened, about 2,000 (36%) were called active. Another 18% or so got no clear call; they are omitted. Cut-off read from the data, not from the text of the source: active = normalized growth mostly below about 0.91 (no sharp cut-off); inconclusive = no clear call, values can overlap the other calls; inactive = mostly above about 0.92. The list shows a part of the results.

Assay: chemical genetic growth profiling, strain panel (AID 1159580);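 note: tested at 20 µM; growth read once vehicle control cultures reached saturation at 30 °C; 1 = growth at the plate median or of vehicle wells; lower values mean less growth of the strain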
Conditions: growth OD

Measured: normalized growth

CCN1CCN(C(=O)NC(C(=O)N[C@@H]2C(=O)N3[C@@H]2SC(C)(C)[C@@H]3C(=O)O)c2ccccc2)C(=O)C1=O (some centres not stated)
inactive: S. cerevisiae deletion strains, locus YJR075W, strain HOC1, stronger effect = lower value 1.01 | S. cerevisiae deletion strains, locus YKL009W, strain mrt4, stronger effect = lower value 1.02 | S. cerevisiae deletion strains, locus YKL068W, stronger effect = lower value 1 | S. cerevisiae deletion strains, locus YKL085W, strain MDH1 (second series), stronger effect = lower value 0.998 | S. cerevisiae deletion strains, locus YKL085W, strain MDH1, stronger effect = lower value 0.998 | S. cerevisiae deletion strains, locus YKL160W, strain elf1, stronger effect = lower value 0.985 | S. cerevisiae deletion strains, locus YKL190W, strain CNB1, stronger effect = lower value 1.01 | S. cerevisiae deletion strains, locus YKR001C, strain vps1, stronger effect = lower value 1.01 | S. cerevisiae deletion strains, locus YKR026C, strain gcn3, stronger effect = lower value 0.996 | S. cerevisiae deletion strains, locus YKR091W, strain srl3, stronger effect = lower value 1 | S. cerevisiae deletion strains, locus YLL001W, strain dnm1, stronger effect = lower value 0.979 | S. cerevisiae deletion strains, locus YLL026W, stronger effect = lower value 1.01 | S. cerevisiae deletion strains, locus YLL041C, strain sdh2, stronger effect = lower value 0.997 | S. cerevisiae deletion strains, locus YLR027C, strain aat2, stronger effect = lower value 0.998 | S. cerevisiae deletion strains, locus YLR039C, strain RIC1, stronger effect = lower value 0.991 | S. cerevisiae deletion strains, locus YLR058C, strain SHM2, stronger effect = lower value 1.02 | S. cerevisiae deletion strains, locus YLR102C, strain apc9, stronger effect = lower value 1 | S. cerevisiae deletion strains, locus YLR113W, strain HOG1, stronger effect = lower value 0.987 | S. cerevisiae deletion strains, locus YLR221C, strain rsa3, stronger effect = lower value 1 | S. cerevisiae deletion strains, locus YLR258W, strain gsy2, stronger effect = lower value 1 | S. cerevisiae deletion strains, locus YLR262C, strain YPT6 (second series), stronger effect = lower value 0.983 | S. cerevisiae deletion strains, locus YLR262C, strain YPT6, stronger effect = lower value 0.993 | S. cerevisiae deletion strains, locus YLR268W, strain sec22, stronger effect = lower value 1.02 | S. cerevisiae deletion strains, locus YLR320W, strain mms22, stronger effect = lower value 0.978 | S. cerevisiae deletion strains, locus YLR330W, strain CHS5, stronger effect = lower value 1.01 | S. cerevisiae deletion strains, locus YLR342W, strain FKS1 (second series), stronger effect = lower value 1.03 | S. cerevisiae deletion strains, locus YLR342W, strain FKS1, stronger effect = lower value 0.991 | S. cerevisiae deletion strains, locus YLR357W, strain rsc2, stronger effect = lower value 0.957 | S. cerevisiae deletion strains, locus YLR370C, strain arc18, stronger effect = lower value 1.01 | S. cerevisiae deletion strains, locus YLR371W, strain rom2, stronger effect = lower value 1.01 | S. cerevisiae deletion strains, locus YLR384C, strain iki3, stronger effect = lower value 0.992 | S. cerevisiae deletion strains, locus YLR418C, strain cdc73, stronger effect = lower value 1 | S. cerevisiae deletion strains, locus YML016C, strain PPZ1, stronger effect = lower value 1.01 | S. cerevisiae deletion strains, locus YML032C, strain rad52, stronger effect = lower value 1.01 | S. cerevisiae deletion strains, locus YML120C, strain ndi1, stronger effect = lower value 1.01 | S. cerevisiae deletion strains, locus YML124C, strain tub3, stronger effect = lower value 1.01 | S. cerevisiae deletion strains, locus YMR058W, strain fet3, stronger effect = lower value 1 | S. cerevisiae deletion strains, locus YMR078C, strain ctf18, stronger effect = lower value 1 | S. cerevisiae deletion strains, locus YMR125W, strain sto1, stronger effect = lower value 0.988 | S. cerevisiae deletion strains, locus YMR129W, stronger effect = lower value 1 | S. cerevisiae deletion strains, locus YMR205C, strain PFK2, stronger effect = lower value 1.01 | S. cerevisiae deletion strains, locus YMR223W, strain ubp8, stronger effect = lower value 1.01 | S. cerevisiae deletion strains, locus YMR231W, strain pep5, stronger effect = lower value 0.989 | S. cerevisiae deletion strains, locus YMR263W, strain SAP30, stronger effect = lower value 1.01 | S. cerevisiae deletion strains, locus YMR307W, strain GAS1, stronger effect = lower value 0.931 | S. cerevisiae deletion strains, locus YNL067W, strain RPL9B, stronger effect = lower value 1.01 | S. cerevisiae deletion strains, locus YNL071W, strain lat1, stronger effect = lower value 0.999 | S. cerevisiae deletion strains, locus YNL128W, strain TEP1, stronger effect = lower value 1.01 | S. cerevisiae deletion strains, locus YNL153C, strain GIM3, stronger effect = lower value 1.01 | S. cerevisiae deletion strains, locus YNL183C, strain NPR1, stronger effect = lower value 0.967 | S. cerevisiae deletion strains, locus YNL209W, strain ssb2, stronger effect = lower value 1 | S. cerevisiae deletion strains, locus YNL233W, strain BNI4, stronger effect = lower value 0.995 | S. cerevisiae deletion strains, locus YNL248C, strain rpa49, stronger effect = lower value 0.996 | S. cerevisiae deletion strains, locus YNL250W, strain rad50, stronger effect = lower value 1.01 | S. cerevisiae deletion strains, locus YNL271C, strain bni1, stronger effect = lower value 1.01 | S. cerevisiae deletion strains, locus YNL298W, strain CLA4, stronger effect = lower value 1.01 | S. cerevisiae deletion strains, locus YNL307C, strain MCK1, stronger effect = lower value 1.01 | S. cerevisiae deletion strains, locus YNL322C, strain KRE1 (second series), stronger effect = lower value 1 | S. cerevisiae deletion strains, locus YNL322C, strain KRE1, stronger effect = lower value 1 | S. cerevisiae deletion strains, locus YNR049C, strain mso1, stronger effect = lower value 0.993 | S. cerevisiae deletion strains, locus YNR052C, strain pop2, stronger effect = lower value 1.01 | S. cerevisiae deletion strains, locus YOL006C, strain TOP1, stronger effect = lower value 1.02 | S. cerevisiae deletion strains, locus YOL012C, strain htz1 1.52 | S. cerevisiae deletion strains, locus YOL147C, strain pex11, stronger effect = lower value 1 | S. cerevisiae deletion strains, locus YOR001W, strain rrp6, stronger effect = lower value 0.987 | S. cerevisiae deletion strains, locus YOR061W, strain CKA2, stronger effect = lower value 1.01 | S. cerevisiae deletion strains, locus YOR069W, strain VPS5, stronger effect = lower value 1.01 | S. cerevisiae deletion strains, locus YOR070C, strain gyp1, stronger effect = lower value 1 | S. cerevisiae deletion strains, locus YOR080W, strain dia2, stronger effect = lower value 0.997 | S. cerevisiae deletion strains, locus YOR083W, strain WHI5, stronger effect = lower value 0.976 | S. cerevisiae deletion strains, locus YOR106W, strain vam3, stronger effect = lower value 0.984 | S. cerevisiae deletion strains, locus YOR136W, strain idh2, stronger effect = lower value 1.01 | S. cerevisiae deletion strains, locus YOR144C, strain elg1, stronger effect = lower value 1.01 | S. cerevisiae deletion strains, locus YOR184W, strain ser1, stronger effect = lower value 1.02 | S. cerevisiae deletion strains, locus YOR231W, strain MKK1, stronger effect = lower value 0.985 | S. cerevisiae deletion strains, locus YOR265W, strain rbl2, stronger effect = lower value 1 | S. cerevisiae deletion strains, locus YOR270C, strain vph1, stronger effect = lower value 1.01 | S. cerevisiae deletion strains, locus YOR290C, strain snf2, stronger effect = lower value 1.01 | S. cerevisiae deletion strains, locus YOR316C, strain cot1, stronger effect = lower value 1.01 | S. cerevisiae deletion strains, locus YPL051W, strain arl3, stronger effect = lower value 0.983 | S. cerevisiae deletion strains, locus YPL055C, strain LGE1, stronger effect = lower value 1.01 | S. cerevisiae deletion strains, locus YPL078C, strain atp4, stronger effect = lower value 0.976 | S. cerevisiae deletion strains, locus YPL106C, strain sse1, stronger effect = lower value 1.02 | S. cerevisiae deletion strains, locus YPL240C, strain hsp82, stronger effect = lower value 0.988 | S. cerevisiae deletion strains, locus YPL241C, strain CIN2, stronger effect = lower value 1 | S. cerevisiae deletion strains, locus YPL256C, strain CLN2, stronger effect = lower value 0.962 | S. cerevisiae deletion strains, locus YPR119W, strain clb2, stronger effect = lower value 1.02 | S. cerevisiae deletion strains, locus YPR141C, strain kar3, stronger effect = lower value 1.02 | S. cerevisiae deletion strains, locus YPR163C, strain tif3, stronger effect = lower value 1.02 | S. cerevisiae deletion strains, locus YPR167C, strain met16, stronger effect = lower value 1.02 | S. cerevisiae deletion strains, strain wtn01, stronger effect = lower value 1.04 | S. cerevisiae strains, strain wild type, stronger effect = lower value 1.01
